GSH fluor: GSH bead compound fluorescence profile. GSH beads flow cytometry, compound fluorescence 488/530 nm; hits give high values. fluorescence (KMESF) at 10 µM. actives 0.25% (n = 190,000). AID 1776; in the data active = fluorescence above about 89;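 also: glutathione beads carrying GST-tagged Bcl family fusion proteins plus one bare bead set; values are compound well signal with DMSO vehicle wells as background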
RGS7-Gao reg: modulates binding of RGS7 to human Galphao. Multiplexed bead flow cytometry; actives lie on both sides. binding response (% of control), % at 10 µM. actives 0.35% (n = 220,000); in the data active = binding response below about 49% or above about 150%; inconclusive = no clear call, values can overlap the other calls; inactive = in between;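 also: fluorescent Galphao held in activated GDP-AlF4 state binding bead-coupled RGS7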
Target sequence (P09471 whole entry, looked up): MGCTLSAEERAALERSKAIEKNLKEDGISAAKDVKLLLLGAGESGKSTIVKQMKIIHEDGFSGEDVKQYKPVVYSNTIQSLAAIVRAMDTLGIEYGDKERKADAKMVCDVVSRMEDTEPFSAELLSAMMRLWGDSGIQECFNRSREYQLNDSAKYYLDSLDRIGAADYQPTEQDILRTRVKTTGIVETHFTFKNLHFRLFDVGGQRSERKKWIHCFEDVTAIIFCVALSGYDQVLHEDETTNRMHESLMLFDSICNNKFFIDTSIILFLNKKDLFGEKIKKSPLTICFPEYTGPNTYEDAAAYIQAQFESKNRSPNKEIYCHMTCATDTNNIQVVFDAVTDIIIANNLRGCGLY
Avidin fluor: avidin bead compound fluorescence profile; fluorescence (KMESF) at 10 µM; actives 0.38% (n = 220,000); AID 1775; Avidin beads, compound fluorescence 488/530 nm, flow cytometry; hits give high values; in the data active = fluorescence above about 47
RGS4-Gao reg: modulates binding of RGS4 to human Galphao | P09471 | Multiplexed bead flow cytometry; actives lie on both sides | binding response (% of control), % at 10 µM | actives 0.33% (n = 220,000); in the data active = binding response below about 49% or above about 150%; inactive = in between;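 also: fluorescent Galphao activated with aluminum fluoride binding bead-coupled RGS4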
RGS16-Gao: RGS16-Galphao interaction regulator (human). AID 1441. bead-based flow cytometry RGS16-Galphao binding, fluorescence; actives lie on both sides. binding response (% of control), % at 10 µM. actives 0.38% (n = 220,000). O15492+P09471;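 also: Galphao activated by GDP with aluminum fluoride before binding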
RGS8-Gao reg: regulators of human RGS8-Galphao interaction. response (percent of control binding), % at 10 µM. AID 1423. multiplexed bead flow cytometry, RGS8-Galphao binding; actives lie on both sides. actives 0.34% (n = 220,000); in the data active = response below about 60% or above about 140%; inactive = in between;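 also: Galphao activated as the GDP aluminium fluoride complex binding bead-coupled RGS8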
RGS4-Gao HTS: modulates binding between human RGS4 and Galphao; multiplexed bead flow cytometry, RGS–Galpha-o binding; RGS4–Galpha-o binding response, % at 10 µM; AID 1504; actives 99% (n = 1,600); shares compounds with RGS16-Gao;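 also: fluorescently labeled Galpha-o bound to GDP with aluminium fluoride binding biotinylated RGS beads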
Biotin-avidin: counter-screen: compounds disrupting biotin binding to avidin beads | shares compounds with RGS16-Gao | streptavidin beads, fluorescein-biotin binding, flow cytometry | inhibition, % at 10 µM | 1,700 tested, under 10 active;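 active = inhibition above 50%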;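 also: median green fluorescence of gated singlet beads compared with DMSO control wells; 0% = DMSO wells and 100% = complete loss of bead fluorescence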
RGS8-Gao single: confirmation of regulators of human RGS8-Galphao interaction; AID 1836; bead-based flow cytometry RGS8-Galphao binding, fluorescence; actives lie on both sides; binding response (% of control), % at 10 µM; shares compounds with RGS16-Gao; actives 3% (n = 1,700); in the data active = binding response below about 72% or above about 130%; inactive = in between;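 also: Galphao activated as GDP AlF4 complex before binding bead RGS8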
RGS7-Gao single: RGS7-Galphao interaction regulation, single point confirmation | shares compounds with RGS16-Gao | bead-based flow cytometry RGS7-Galphao binding; actives lie on both sides | response (percent of control binding), % at 10 µM | actives 7.8% (n = 1,700) | AID 1837; in the data active = response below about 75% or above about 130%; inactive = in between;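 also: fluorescent Galphao activated with GDP and aluminum fluoride binding bead-coupled RGS7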
RGS16-Gao conf: RGS16-Galphao interaction regulation, single point confirmation | shares compounds with RGS16-Gao | response (% of control binding), % at 10 µM | AID 1838 | bead-based flow cytometry, RGS16-Galphao binding; actives lie on both sides | actives 4% (n = 1,700); in the data active = response below about 74% or above about 130%; inactive = in between;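 also: Galphao activated as the GDP aluminium fluoride complex binding bead-coupled RGS16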
RGS4-Gao single: RGS4-Galphao interaction regulation, single point confirmation; actives 4% (n = 1,700); RGS4-Galphao binding, multiplexed bead flow cytometry; actives lie on both sides; shares compounds with RGS16-Gao; binding response (% of control), % at 10 µM; in the data active = binding response below about 74% or above about 130%; inactive = in between
RGS19-Gao single: confirmation of regulators of human RGS19-Galphao interaction; shares compounds with RGS16-Gao; AID 1841; actives 5% (n = 1,700); bead-based flow cytometry RGS19-Galphao binding; actives lie on both sides; response (percent of control binding), % at 10 µM; in the data active = response below about 50% or above about 160%; inactive = in between;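 also: 100% = no compound control and 0% = blank background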
Target sequence (P09471 whole entry, looked up): as above
Target sequence (P49795 whole entry, looked up): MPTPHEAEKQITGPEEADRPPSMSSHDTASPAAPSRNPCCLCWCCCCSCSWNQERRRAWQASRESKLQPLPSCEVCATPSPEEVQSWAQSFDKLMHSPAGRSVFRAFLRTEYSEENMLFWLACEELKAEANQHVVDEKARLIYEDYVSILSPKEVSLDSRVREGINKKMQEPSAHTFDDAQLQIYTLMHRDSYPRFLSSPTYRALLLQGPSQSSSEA
Active calls of the source: *; i = inactive; ? = inconclusive; · = no result given; [ ] = another dose, or the depositor's remark. Shown are actives, neighbours in structure and some others; about 1.2% of the full set was active somewhere. Unless noted, no rule for the calls is given here.

SMILES	GSH fluor	RGS7-Gao reg	Avidin fluor	RGS4-Gao reg	RGS16-Gao	RGS8-Gao reg	RGS4-Gao HTS	Biotin-avidin	RGS8-Gao single	RGS7-Gao single	RGS16-Gao conf	RGS4-Gao single	RGS19-Gao single
Cc1nnc(SC(C)C(=O)Nc2c(C)n(C)n(-c3ccccc3)c2=O)n1N (configuration not stated)	9	102	8	101	101	101	·	·	·	·	·	·	·
CN(CC(=O)N1CCCCCC1)S(=O)(=O)c1ccc(F)cc1	11	97	21	98	101	100	·	·	·	·	·	·	·
Cc1ccc(C(=O)NNC(=O)c2ccc(C)cc2)cc1	11	109	25	104	111	106	·	·	·	·	·	·	·
CCOc1cccc2cc(C(C)=O)oc12	14	10*	·	11*	5.6*	11*	·	1	101	102	102	101	113
Cc1ccc(C(=O)C2Oc3ccccc3C3CC(c4ccc(C)cc4)=NN23)cc1 (configuration not stated)	7	83	2	79	14	57*	79*	-1	101	97	99	100	92
Cc1nnc(SCC(=O)N2CCCC2)n(N)c1=O	22	99	25	100	103	102	·	·	·	·	·	·	·
OCCC1CN(Cc2ccccc2-c2ccco2)CCN1C1CCCC1 (configuration not stated)	13	96	6	97	99	101	·	·	·	·	·	·	·
Cc1sc2ncnc(Sc3nnc4sc5ccccc5n34)c2c1C	8	129	16	208*[activator]	292*[activator]	111	·	-1	99	98	104	98	92
O=c1oc2c(O)c(O)cc3c(=O)oc4c(O)c(O)cc1c4c23	11	31*	1	51	80	54*	51*	·	·	·	·	·	·
COc1ccc(C2C(C(N)=O)=C(C)Nc3nc(-c4ccccc4OC)nn32)cc1OC (configuration not stated)	15	95	25	93	99	100	·	·	·	·	·	·	·
COc1ccc(/C=C(\NC(=O)c2ccccc2)C(=O)NNC(=O)CCN2CCOCC2)cc1	25	99	13	99	102	101	·	·	·	·	·	·	·
c1ccc(CCn2nnnc2C(c2cccnc2)N2CCN(c3ccccc3)CC2)cc1 (configuration not stated)	7	85	10	77	80	88	·	·	·	·	·	·	·
Cc1ccc(C(=O)N[C@@H](C)CN2C3=NC[C@H](C)N3C[C@H]2Cc2ccc(O)cc2)cc1Br	·	?	8	97	92	98	·	·	·	·	·	·	·
COc1ccc(C(=O)OCc2cc3cccc(C)c3[nH]c2=O)cc1	19	90	6	93	99	97	·	·	·	·	·	·	·
OCCNc1cnc2ccccc2n1	10	?	10	107	108	105	·	·	·	·	·	·	·
COc1cccc(C2c3c(oc4cc(C)c(C)cc4c3=O)C(=O)N2CCCN(C)C)c1 (configuration not stated)	12	263*[activator]	117*	122	106	96	122*	·	·	·	·	·	·
COc1cc(C(=O)N2CCC(O)(c3ccccc3)CC2)cc(OC)c1OC	13	·	·	·	·	·	·	-2	102	106	104	103	105
COc1ccc(-c2nc(-n3c(C)c(C(C)=O)c(C(C)=O)c3C)sc2C)cc1	20	44*	3	47*	40	56*	·	-1	102	104	101	105	98
NS(=O)(=O)c1cccnc1Nc1c(Cl)cccc1Cl	202*	179*[activator]	108*	208*[activator]	213*[activator]	128	·	0	104	108	106	106	103
CCOC(=O)C1(Cc2cccc(F)c2)CCN(C(=O)Cn2cnnn2)CC1	·	?	6	100	101	102	·	·	·	·	·	·	·
Cc1ccc(S(=O)(=O)N(Cc2cc3cc4c(cc3[nH]c2=O)OCCO4)CC2CCCO2)cc1 (configuration not stated)	22	101	11	96	98	103	·	·	·	·	·	·	·
Cc1ccc2nc(-c3ccc(NC(=O)CNC4CC4)cc3)sc2c1	21	217*[activator]	101*	108	83	91	108*	0	98	95	97	97	91
COc1cc(C(=O)NCC(c2cccs2)N(C)C)cc(Cl)c1OC(C)C (configuration not stated)	15	120	8	116	211*[activator]	122	116*	2	103	109	105	106	112
Cc1ccc(NC(=O)CO/N=C(\N)c2nonc2N)cc1C	9	92	9	92	25*	80	92*	-5	103	106	105	103	87
Cc1ccc(S(=O)(=O)N2CCCCC2)cc1NC(=O)c1ccccn1	·	?	8	101	98	101	·	·	·	·	·	·	·
CCN(CC)S(=O)(=O)c1ccc(N2CCOCC2)c(NC(=O)c2ccc(NC(C)=O)cc2)c1	·	?	·	102	96	99	·	·	·	·	·	·	·
CCOc1ccc(NS(=O)(=O)c2ccc3ncsc3c2)cc1	15	152*[activator]	8	146	143	134	146*	1	100	97	98	100	111
COCCCNC(=O)c1ccc(CS(=O)(=O)c2ccc(OC)cc2)o1	14	101	24	100	101	102	·	·	·	·	·	·	·

Source: PubChem (NMMLSC)
